# Counter-ions that a name gives are not always drawn. ± gives the standard deviation of the averaged measurements.
# Key:
# [1] = tested on: CLZ3 (HCA2 human fibroblast dual HR-NHEJ reporter); experiment: NHEJ repair efficiency (GFP+ cells) relative to control (log10 fold); higher = more non-homologous end joining; conditions: 5 µM; doxycycline 0.5 ug/mL
# [2] = tested on: CLZ3 (HCA2 human fibroblast dual HR-NHEJ reporter); experiment: HR repair efficiency (tdTomato+ cells) relative to control (log10 fold); higher = more homologous recombination; conditions: 5 µM; doxycycline 0.5 ug/mL
# 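Wherever HR repair efficiency (tdTomato+ cells) relative to control is given: compound given one day before doxycycline, which switches on I-SceI endonuclease expression to create double-strand breaks within the integrated reporter.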
# 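Wherever NHEJ repair efficiency (GFP+ cells) relative to control is given: compound given one day ahead of doxycycline, which switches on I-SceI endonuclease to cut the chromosomally integrated reporter and create DSBs.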
smiles,measurement,setting,value
CC(C)=CCOc1c2occc2cc2ccc(=O)oc12 [Imperatorin],NHEJ repair efficiency (log10),[1],0.0993 ± 0.22
same,HR repair efficiency (log10),[2],0.135 ± 0.28
COc1cccc2c1cc([N+](=O)[O-])c1c(C(=O)O)cc3c(c12)OCO3 [Aristolochic acid A],NHEJ repair efficiency (log10),[1],0.203
same,HR repair efficiency (log10),[2],0.0578
C/C=C/C#CC#C/C=C/c1ccco1 [Atractylodin],NHEJ repair efficiency (log10),[1],0.014
same,HR repair efficiency (log10),[2],0.114
O=c1cccc2n1C[C@@H]1CNC[C@H]2C1 [Cytisine],NHEJ repair efficiency (log10),[1],0.00702
same,HR repair efficiency (log10),[2],0.264
COC[C@@]12CC[C@H](OC)[C@]34C(C([C@H](OC)[C@H]13)[C@]1(OC(C)=O)[C@H]3[C@@H](OC(=O)c5ccccc5)[C@](O)(C[C@H]34)[C@@H](OC)[C@@H]1O)N(C)C2 [Hypaconitine],NHEJ repair efficiency (log10),[1],0.0511
same,HR repair efficiency (log10),[2],0.0965
O=C/C=C/c1ccccc1 [Cinnamaldehyde],NHEJ repair efficiency (log10),[1],0.0683
same,HR repair efficiency (log10),[2],-0.0835
C=C[C@H]1CN2CC[C@]3(C(=O)Nc4ccccc43)[C@@H]2C[C@@H]1/C(=C\OC)C(=O)OC [Corynoxeine],NHEJ repair efficiency (log10),[1],-0.123
same,HR repair efficiency (log10),[2],-0.139
N#C[C@H](O[C@@H]1O[C@H](CO[C@@H]2O[C@H](CO)[C@@H](O)[C@H](O)[C@H]2O)[C@@H](O)[C@H](O)[C@H]1O)c1ccccc1 [Amygdalin],NHEJ repair efficiency (log10),[1],-0.0091
same,HR repair efficiency (log10),[2],0.107
CCN1C[C@]2(COC)CC[C@H](OC)[C@]34C1[C@H](C[C@H]23)[C@@]1(O)C[C@H](OC)[C@H]2C[C@@H]4[C@@H]1[C@H]2O [Talatisamine],NHEJ repair efficiency (log10),[1],0.0604
same,HR repair efficiency (log10),[2],0.0585
COC(=O)C1=CCCN(C)C1 [Arecoline Hydrobromide],NHEJ repair efficiency (log10),[1],0.0326
same,HR repair efficiency (log10),[2],0.0648
CCN1C[C@]2(COC)[C@H](O)C[C@H](OC)[C@]34C1[C@H]([C@H](OC)[C@H]23)[C@@]1(OC(C)=O)C[C@H](OC)[C@@H]2C[C@@H]4[C@@H]1[C@H]2OC(=O)c1ccccc1 [13-Dehydroxyindaconintine],NHEJ repair efficiency (log10),[1],0.0298
same,HR repair efficiency (log10),[2],-0.0247
COc1ccc2c(c1OC)CN1CCc3cc4c(cc3C1C2)OCO4 (configuration not stated) [Tetrahydroberberine],NHEJ repair efficiency (log10),[1],-0.000562
same,HR repair efficiency (log10),[2],0.103
O=c1ccc2cc(O[C@@H]3O[C@H](CO)[C@@H](O)[C@H](O)[C@H]3O)c(O)cc2o1 [Esculin Sesquihydrate],NHEJ repair efficiency (log10),[1],0.0261
same,HR repair efficiency (log10),[2],0.046
C[C@@]12C[C@@H](c3ccoc3)OC(=O)[C@@H]1CC[C@]1(C)[C@H]2[C@@H]2C=C[C@@]1(O)C(=O)O2 [Columbin],NHEJ repair efficiency (log10),[1],-0.00145
same,HR repair efficiency (log10),[2],-0.0272
COC[C@]12CN(C)C3[C@@H]4[C@H](OC)[C@H]1[C@@]3([C@@H](OC)C[C@H]2O)[C@@H]1C[C@@]2(O)[C@H](OC(=O)c3ccccc3)[C@@H]1[C@]4(O)[C@@H](O)[C@@H]2OC [Benzoylmesaconine],NHEJ repair efficiency (log10),[1],-0.0412
same,HR repair efficiency (log10),[2],-0.144
C[C@@H]1CC[C@H]2[C@@H](C)C(=O)O[C@@H]3O[C@@]4(C)CC[C@@H]1[C@]32OO4 [Artemisinin],NHEJ repair efficiency (log10),[1],0.1
same,HR repair efficiency (log10),[2],0.328
CCN1C[C@]2(COC)[C@H](O)C[C@H](OC)[C@@]34[C@@H]5C[C@@]6(O)[C@H](OC(=O)c7ccccc7)[C@@H]5[C@@](O)([C@@H]([C@H](OC)[C@H]23)[C@@H]14)[C@@H](O)[C@@H]6OC [Benzoylaconine],NHEJ repair efficiency (log10),[1],-0.0909
same,HR repair efficiency (log10),[2],0.0403
COc1cc(C(=O)OC2C3C=COC(OC4OC(CO)C(O)C(O)C4O)C3C3(CO)OC23)ccc1O (configuration not stated) [Amphicoside Ii],NHEJ repair efficiency (log10),[1],0.0243
same,HR repair efficiency (log10),[2],-0.0261
COC[C@@]12CC[C@H](OC)[C@]34C([C@H]([C@H](OC)[C@H]13)[C@]1(O)[C@H]3[C@@H](OC(=O)c5ccccc5)[C@](O)(C[C@H]34)[C@@H](OC)[C@@H]1O)N(C)C2 [Benzoylhypaconine],NHEJ repair efficiency (log10),[1],-0.013
same,HR repair efficiency (log10),[2],0.00783
c1cc2c(cc1[C@H]1OC[C@H]3[C@@H]1CO[C@H]3c1ccc3c(c1)OCO3)OCO2 [Asarinin],NHEJ repair efficiency (log10),[1],-0.271
same,HR repair efficiency (log10),[2],-0.223
CCN1C[C@]2(COC)CC[C@H](OC)[C@]34C1[C@H]([C@H](OC)[C@H]23)[C@@]1(OC(C)=O)C[C@H](OC)[C@@]2(O)C[C@@H]4[C@@H]1[C@H]2OC(=O)c1ccc(OC)cc1 [Crassicauline A],NHEJ repair efficiency (log10),[1],0.00451
same,HR repair efficiency (log10),[2],0.0792
O=c1cccc2n1CC1CC2CN2CCCCC12 (configuration not stated) [Thermopsine],NHEJ repair efficiency (log10),[1],0.0072
same,HR repair efficiency (log10),[2],-0.25
CCN1C[C@]2(COC)CC[C@H](O)C34C1C([C@H](OC)[C@@H]32)[C@]1(O)[C@@H]2[C@H]4CC([C@@H](OC)[C@@H]1O)[C@@H]2O [Fuziline],NHEJ repair efficiency (log10),[1],0.0177
same,HR repair efficiency (log10),[2],0.0271
C[C@@H]1CCC=C2C(=O)C[C@H]3OOC(C)(C)[C@H]3[C@]21C [Nardosinone],NHEJ repair efficiency (log10),[1],-0.0297
same,HR repair efficiency (log10),[2],-0.0118
CC(=O)[C@]1(O)CC[C@@]2(O)[C@]1(C)[C@H](OC(=O)/C=C(\C)C(C)C)C[C@@H]1[C@@]3(C)CC[C@H](O)CC3=CC[C@]12O [Caudatin],NHEJ repair efficiency (log10),[1],-0.0815
same,HR repair efficiency (log10),[2],-0.0376
O=C1CCC[C@@H]2[C@H]3CCCN4CCC[C@@H](CN12)[C@@H]34 [Matrine],NHEJ repair efficiency (log10),[1],-0.00125
same,HR repair efficiency (log10),[2],-0.0371
CCN1C[C@]2(COC)CC[C@H](O)[C@]34C1[C@@](O)([C@@H](OC)[C@H]23)[C@@]1(O)C[C@H](OC)[C@H]2C[C@@H]4[C@@H]1[C@H]2OC [Delsoline],NHEJ repair efficiency (log10),[1],-0.0325
same,HR repair efficiency (log10),[2],0.0487
C=C[C@H]1[C@H](O[C@@H]2O[C@H](CO)[C@@H](O)[C@H](O)[C@H]2O)OC=C2C(=O)OCC[C@H]21 [Sweroside],NHEJ repair efficiency (log10),[1],0.0688
same,HR repair efficiency (log10),[2],0.0254
CNCC(O)c1ccc(O)cc1 (configuration not stated) [Synephrine],NHEJ repair efficiency (log10),[1],0.0915
same,HR repair efficiency (log10),[2],0.108
COc1cc2occc2c2oc(=O)ccc12 [Isobergapten],NHEJ repair efficiency (log10),[1],-0.0955
same,HR repair efficiency (log10),[2],-0.063
O=C1C=CC[C@@H]2[C@H]3CCCN4CCC[C@@H](CN12)[C@@H]34 [Sophocarpine],NHEJ repair efficiency (log10),[1],-0.0254
same,HR repair efficiency (log10),[2],0.165
COc1c(C)c(O)cc2[o+]c(-c3ccccc3)ccc12.[O-][Cl+3]([O-])([O-])[O-] [Dracorhodin perochlorate],NHEJ repair efficiency (log10),[1],0.134
same,HR repair efficiency (log10),[2],0.0436
CC(C)=CCC[C@@](C)(O)[C@H]1CC[C@]2(C)[C@@H]1[C@H](O)C[C@@H]1[C@@]3(C)CC[C@H](O[C@@H]4O[C@H](CO)[C@@H](O)[C@H](O)[C@H]4O)C(C)(C)[C@@H]3CC[C@]12C [R-Ginsenoside Rh2],NHEJ repair efficiency (log10),[1],-0.0662
same,HR repair efficiency (log10),[2],-0.111
CC1=C2C[C@H]3[C@@H](CC(=O)[C@H]4C[C@@H](O)CC[C@@]43C)[C@@H]2CC[C@]12O[C@@H]1C[C@H](C)CN[C@H]1[C@H]2C [Peimisine],NHEJ repair efficiency (log10),[1],-0.0359
same,HR repair efficiency (log10),[2],-0.00991
C=C[C@@H](O)C#CC#C[C@@H](O)/C=C\CCCCCCC [Falcarindiol],NHEJ repair efficiency (log10),[1],-0.109
same,HR repair efficiency (log10),[2],-0.13
c1c2c(cc3c1OCO3)-c1cc3ccc4c(c3c[n+]1CC2)OCO4 [Coptisine Chloride],NHEJ repair efficiency (log10),[1],-0.16
same,HR repair efficiency (log10),[2],0.0577
CCN1C[C@]2(OC(=O)c3ccccc3NC(C)=O)CC[C@H](OC)[C@@]34[C@@H]2C[C@@H]([C@@H]13)[C@@]1(O)C[C@H](OC)[C@H]2C[C@@H]4[C@]1(O)[C@H]2OC [Lappaconitine],NHEJ repair efficiency (log10),[1],0.147
same,HR repair efficiency (log10),[2],0.0273
COc1cc2c(cc1OC)[C@@]13CCN4CC5=CCO[C@H]6CC(=O)N2[C@H]1[C@H]6[C@H]5C[C@H]43 [Brucine],NHEJ repair efficiency (log10),[1],-0.228
same,HR repair efficiency (log10),[2],-0.24
C[C@H]1CC[C@H]2[C@H](C)[C@@H]3CC[C@@H]4[C@@H](C[C@H]5[C@H]4C[C@@H](O)[C@H]4C[C@@H](O)CC[C@@]45C)[C@@H]3CN2C1 [Hupehenine],NHEJ repair efficiency (log10),[1],0.00613
same,HR repair efficiency (log10),[2],-0.0543
CC1(C)[C@H]2O[C@H]2[C@H]2[C@](C)(O)[C@@H]3CCC4[C@H](O)[C@@]3(C[C@@H](O)[C@@]21O)C[C@@]4(C)O [Rhodojaponin Iii],NHEJ repair efficiency (log10),[1],0.0171
same,HR repair efficiency (log10),[2],0.0481
CC(C)=CCC[C@](C)(O)[C@H]1CC[C@]2(C)[C@@H]1[C@H](O)C[C@@H]1[C@@]3(C)CC[C@H](O)C(C)(C)[C@@H]3[C@@H](O[C@@H]3O[C@H](CO)[C@@H](O)[C@H](O)[C@H]3O)C[C@]12C [Ginsenoside Rh1],NHEJ repair efficiency (log10),[1],-0.0663
same,HR repair efficiency (log10),[2],0.25
CN(C)Cc1c[nH]c2ccccc12 [Gramine],NHEJ repair efficiency (log10),[1],0.014
same,HR repair efficiency (log10),[2],-0.0905
CN(C)CCc1ccc(O)cc1 [Hordenine],NHEJ repair efficiency (log10),[1],-0.0244
same,HR repair efficiency (log10),[2],0.111
CCN1C[C@]2(COC)[C@H](O)C[C@H](OC)[C@]34C1[C@H]([C@H](OC)[C@H]23)[C@]1(O)[C@H]2[C@@H](O)[C@](O)(C[C@H]24)[C@@H](OC)[C@@H]1O [Aconine],NHEJ repair efficiency (log10),[1],-0.104
same,HR repair efficiency (log10),[2],0.0705
CCN1C[C@]2(COC)[C@H](O)C[C@H](OC)[C@@]34[C@@H]5C[C@@]6(O)[C@H](OC(=O)c7ccccc7)[C@@H]5[C@@](OC(C)=O)([C@@H]([C@H](OC)[C@H]23)[C@@H]14)[C@@H](O)[C@@H]6OC [Aconitine],NHEJ repair efficiency (log10),[1],-0.148
same,HR repair efficiency (log10),[2],0.0783
CCN1C[C@@]2(COC)[C@H]3[C@@H](OC)[C@H]4C1[C@]3([C@@H](OC)C[C@H]2OC(C)=O)[C@@H]1C[C@@]2(O)[C@H](OC(=O)c3ccccc3)[C@@H]1[C@]4(OC(C)=O)[C@@H](O)[C@@H]2OC [Acetylaconitine],NHEJ repair efficiency (log10),[1],-0.0797
same,HR repair efficiency (log10),[2],-0.0667
O=C(O)[C@@H]1[C@H](C(=O)O)[C@H]2CC[C@@H]1O2 [Endothall Disodium Salt],NHEJ repair efficiency (log10),[1],0.13
same,HR repair efficiency (log10),[2],0.143
C=C[C@@H]1C2=CCOC(=O)C2=CO[C@H]1O[C@@H]1O[C@H](CO)[C@@H](O)[C@H](O)[C@H]1O [Gentiopicrin],NHEJ repair efficiency (log10),[1],-0.0046
same,HR repair efficiency (log10),[2],0.0966
C[C@H]1CCC2N(C1)C[C@H]1C3CC4[C@@H](CC(=O)C5C[C@@H](O)CC[C@@]54C)C3CCC1[C@]2(C)O (some centres not stated) [Peiminine],NHEJ repair efficiency (log10),[1],-0.0507
same,HR repair efficiency (log10),[2],0.0963
CCN1C[C@]2(COC)CC[C@H](OC)[C@]34C1[C@H]([C@H](OC)[C@H]23)[C@@]1(O)C[C@H](OC)[C@H]2C[C@@H]4[C@@H]1[C@H]2O [Chasmanine],NHEJ repair efficiency (log10),[1],0.0232
same,HR repair efficiency (log10),[2],-0.00256
O=c1ccc2cc3ccoc3c(O)c2o1 [Xanthotoxol],NHEJ repair efficiency (log10),[1],0.0631
same,HR repair efficiency (log10),[2],-0.0752
